Sampled rows, rich in hits. Any-hit rate of the full collection: about 3.4%.
MITF inh = inhibitors of human MITF. O75030. AID 1259374. inhibition, % at 2.6 µM. AlphaScreen MITF homodimerization, bead proximity signal. hit rate 0.91% among 650,000; in the data active means inhibition above about 50%;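 further: 0% = vehicle wells with protein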
GPR151 ag = activates the human receptor GPR151; PathHunter beta-arrestin GPR151 cells, luminescence; activation, % at 11.2 µM; hit rate 1% among 650,000; in the data active means activation above about 4.9%;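 further: 0% = median of compound wells and 100% = cells with positive control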
Target sequence (Q8TDV0 whole entry, looked up): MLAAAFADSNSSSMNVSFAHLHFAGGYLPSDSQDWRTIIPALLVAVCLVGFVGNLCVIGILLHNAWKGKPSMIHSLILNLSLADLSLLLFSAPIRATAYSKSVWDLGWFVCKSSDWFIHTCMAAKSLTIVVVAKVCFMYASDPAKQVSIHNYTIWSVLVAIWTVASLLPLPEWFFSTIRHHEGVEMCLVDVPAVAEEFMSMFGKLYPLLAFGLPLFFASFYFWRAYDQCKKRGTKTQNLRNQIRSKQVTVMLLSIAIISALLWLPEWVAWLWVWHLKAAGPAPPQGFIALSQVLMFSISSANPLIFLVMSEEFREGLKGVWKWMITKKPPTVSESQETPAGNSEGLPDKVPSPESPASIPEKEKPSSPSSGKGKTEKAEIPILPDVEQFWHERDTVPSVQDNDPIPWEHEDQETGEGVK
TEAD-YAP block = TEAD-YAP interaction inhibition | HEK-TIYL cells, TEAD-Gal4/YAP UAS-luciferase luminescence | inhibition, % at 9.12 µM | hit rate 1.4% among 640,000 | AID 1259422; in the data active means inhibition above about 32%;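 further: 0% = median of test compound wells and 100% = reference inhibitor wells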
FBW7 act = human FBW7 E3 ligase activation, primary screen. Q969H0. AlphaScreen FBW7–phospho-cyclin E peptide binding, activator screen. normalized activity (activation), % at 26.1 µM. hit rate 0.13% among 650,000; in the data active means normalized activity above about 1.9%;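 further: purified mutant Fbw7 with reduced substrate affinity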
GPR151 conf act = human GPR151 activation, confirmation screen. shares compounds with GPR151 ag. GPR151 PathHunter beta-arrestin cells, luminescence, 90 min; % of EA-reagent control over plate median. activation, % at 11.2 µM. 6,700 tested, under 10 active. AID 1508609;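 active means mean percent activation across replicates above the confirmation screen cutoff of 4.91%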
GPR119 counter = GPR119 activation, counter-screen for GPR151 activators. hit rate 0.3% among 6,700. shares compounds with GPR151 ag. GPR119 PathHunter beta-arrestin cells, luminescence, 90 min; 0 = compound-well median, 100 = enzyme-acceptor control. AID 1508611. activation, % at 11.2 µM;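 active means mean percent activation in the counterscreen above 29.09%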;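 further: counterscreen on off-target GPR119 to flag nonselective hits from the GPR151 activator screen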
* hit, by the source's call.

Results for CC(NC(=O)CCl)c1ccc(F)cc1F (stereo unspecified) ?
MITF inh: 3; GPR151 ag: 5.2*; TEAD-YAP block: 17; FBW7 act: 0; GPR151 conf act: 1; GPR119 counter: -1

What do the screens show for `CC(=O)Nc1ccc(NC(=O)c2cnc(-c3ccccc3)s2)cc1`?
MITF inh: 6; GPR151 ag: 5.9*; TEAD-YAP block: -6; FBW7 act: 0; GPR151 conf act: -1; GPR119 counter: -12

Results for Cc1cccc(-n2nnnc2C(c2ccccc2)N2CCOCC2)c1 (stereo unspecified) ?
MITF inh: 6; GPR151 ag: 8.5*; TEAD-YAP block: 12; FBW7 act: 0; GPR151 conf act: 1; GPR119 counter: 11

Results for Cc1ccc(Cn2c(SCCCO)nc3c2c(=O)n(C)c(=O)n3C)cc1 ?
MITF inh: 1; GPR151 ag: -1; TEAD-YAP block: 2; FBW7 act: 0

Results for O=S(=O)(c1ccccc1)N1CC=C(c2ccccc2)CC1 ?
MITF inh: 9; GPR151 ag: 1; TEAD-YAP block: 1; FBW7 act: 1

What do the screens show for `CCC(CO)Nc1ccc2ncc(-c3cccc(Br)c3)n2n1` (stereo unspecified)?
MITF inh: -5; GPR151 ag: 0; TEAD-YAP block: 1; FBW7 act: 0

How did Cc1ccc(C(c2nnnn2CCc2ccccc2)N2CCOCC2)cc1 (stereo unspecified) do in these assays?
MITF inh: -19; GPR151 ag: 6.8*; TEAD-YAP block: 5; FBW7 act: 0; GPR151 conf act: 1; GPR119 counter: -1

How did O=C(Cn1cnc2ccccc21)NCCCN1CCOCC1 do in these assays?
MITF inh: 8; GPR151 ag: 5.9*; TEAD-YAP block: 4; FBW7 act: 0; GPR151 conf act: 0; GPR119 counter: -1

Results for O=C(Nc1ccc2c(c1)OCCO2)Nc1nnc(N2CCCC2)s1 ?
MITF inh: 1; GPR151 ag: 5.7*; TEAD-YAP block: -19; FBW7 act: 0; GPR151 conf act: 0; GPR119 counter: -1

What do the screens show for `O=C1c2cccc(OCC(=O)N3CCc4ccccc43)c2CCN1Cc1ccccc1`?
MITF inh: 17; GPR151 ag: 0; TEAD-YAP block: 4; FBW7 act: 0

Results for C=CCc1cccc(Cl)c1OCCN1CCOCC1 ?
MITF inh: -22; GPR151 ag: -1; TEAD-YAP block: -2; FBW7 act: 0

Results for COc1ccc(C(=O)NCCc2sc(-c3ccccc3)nc2C)cc1 ?
MITF inh: -7; GPR151 ag: 5.2*; TEAD-YAP block: -5; FBW7 act: 0; GPR151 conf act: 0; GPR119 counter: 1

How did Cc1cc2nc3s/c(=C\c4cc(Cl)ccc4OCc4ccccc4Cl)c(=O)n3c2cc1C do in these assays?
MITF inh: 2; GPR151 ag: 1; TEAD-YAP block: -2; FBW7 act: 0

Results for C=CCNC(=S)Nc1cc(C)cc(C)c1 ?
MITF inh: -22; GPR151 ag: 0; TEAD-YAP block: 7; FBW7 act: 0

How did Cn1c(SCCC(=O)O)nnc1-c1cccc([N+](=O)[O-])c1 do in these assays?
MITF inh: 8; GPR151 ag: 1; TEAD-YAP block: 7; FBW7 act: 0

What do the screens show for `Cn1nnnc1SCC1=C(C(=O)O)N2C(=O)C(N)C2SC1` (stereo unspecified)?
MITF inh: 37; GPR151 ag: -1; TEAD-YAP block: 3; FBW7 act: 0

Results for COCCNS(=O)(=O)c1ccc(OC)c(I)c1 ?
MITF inh: -10; GPR151 ag: 9.4*; TEAD-YAP block: 3; FBW7 act: 0; GPR151 conf act: 1; GPR119 counter: 9

What do the screens show for `COC(=O)c1ccccc1C(=O)c1cccc2ccccc12`?
MITF inh: -3; GPR151 ag: 10*; TEAD-YAP block: 1; FBW7 act: 0; GPR151 conf act: 0; GPR119 counter: -4

Results for COc1ccc(CC(=O)NC(C)C(c2cccs2)N2CCOCC2)cc1 (stereo unspecified) ?
MITF inh: 13; GPR151 ag: 0; TEAD-YAP block: 0; FBW7 act: 1

How did O=C1CN(C(=O)COC(=O)CNC(=O)c2ccc(Cl)cc2)c2ccccc2N1 do in these assays?
MITF inh: 3; GPR151 ag: 0; TEAD-YAP block: 5; FBW7 act: 0

What do the screens show for `C=CCOC(=O)C1C(c2cccc(Br)c2)c2c([nH][nH]c2=O)CC1(C)O` (stereo unspecified)?
MITF inh: -15; GPR151 ag: 6.0*; TEAD-YAP block: -3; FBW7 act: 0; GPR151 conf act: -1; GPR119 counter: -11

What do the screens show for `CC(=O)N=c1nc(-c2ccccc2)n(-c2ccccc2)s1`?
MITF inh: -11; GPR151 ag: 6.9*; TEAD-YAP block: -16; FBW7 act: 0; GPR151 conf act: -1; GPR119 counter: -10

How did COc1ccc(C(=O)NC(=S)Nc2cccc(OC)c2)cc1 do in these assays?
MITF inh: -16; GPR151 ag: 0; TEAD-YAP block: -56; FBW7 act: 0

Results for CSc1ncccc1C(=O)OCCOc1ccc(Br)cc1 ?
MITF inh: -17; GPR151 ag: 6.3*; TEAD-YAP block: -2; FBW7 act: 0; GPR151 conf act: 0; GPR119 counter: -3

What do the screens show for `CC(O)CNC(=O)C1CCN(Cc2ccc(OCc3ccccc3)cc2)CC1` (stereo unspecified)?
MITF inh: 34; GPR151 ag: 1; TEAD-YAP block: -14; FBW7 act: 1

How did COCCn1c(C)cc2c(c1=O)C(c1ccc(Cl)cc1Cl)C(C(=O)OC)=C(N)O2 (stereo unspecified) do in these assays?
MITF inh: 10; GPR151 ag: 7.1*; TEAD-YAP block: 0; FBW7 act: 0; GPR151 conf act: 1; GPR119 counter: -6

Results for CCOc1ccc2nc(SCc3ccccn3)sc2c1 ?
MITF inh: 5; GPR151 ag: 1; TEAD-YAP block: -60; FBW7 act: 0

How did COc1ccc(OC)c(NC(=O)CSc2nc3n[nH]c(C)c3c(=N)n2-c2cc(Cl)ccc2C)c1 do in these assays?
MITF inh: 7; GPR151 ag: 12*; TEAD-YAP block: 0; FBW7 act: 0; GPR151 conf act: 0; GPR119 counter: 0

What do the screens show for `O=C(Nc1ccccc1)c1cccc(S(=O)(=O)N2CCCc3ccccc32)c1`?
MITF inh: 6; GPR151 ag: 3; TEAD-YAP block: 3; FBW7 act: 0
